# Reference: the supplement of paper PMC6555819
# Tested on: VDR:RXRa (NR concentration 270 nM, RXRa partner concentration 90 nM)
# Experiment: PBM binding z-score (relative to random genomic background probes); higher = stronger binding; sequences stand for … in GC…GCGATTGACAGCGTAGAATGAAGG
# Method: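 Protein-binding microarray (Agilent 4x180K custom design, double-stranded 60-nt probes: 5' GC cap, 34-nt variable region, 24-nt constant primer region; full probe sequence given). Purified or IVT nuclear receptor:RXRα heterodimers (3:1 NR:RXRα, mostly 270:90 nM) or homodimers were incubated for 1 h in PBS with 2% milk and no ligand, then detected with Alexa488 antibodies. Fluorescence from o1-orientation probes (~5 replicates averaged) was converted to z-scores against 500 random hg19 background probes. Variable regions are seed direct-repeat (DR0–DR5) sites, all their single-nucleotide variants and half-site ablations.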
row,Sequence,PBM binding z-score
1,CAAACTAGGTGACCGGAAGGTCAAAGTCCGCATG,4
2,TCTCGGAGGACACGAAGCTCAGAGCTTTCCAGAG,-0.415
3,ATCTCTAGGTAACAAGTTCAGTGGAAGAGAGGAC,2
4,TGAATGAGGTTCAAGATCAGGGAACGTGGCGTCG,1.56
5,CCTCGGAGGACAACAGGAGGTCAGCGCTGCCAGA,2.39
6,TGTCAAAGTTCAGAGGTAACGTAAGTATCCACAC,3.36
7,CCAGACAGGTGAAAGGTAAATCAGTCTGGTACGC,0.701
8,TGAATGGGGTTAAAGATCAGGGAACGTGGCGTCG,3.29
9,TGGATGAGGTTAAAGATCAGGGAACGTGGCGTCG,2.32
10,ATCTCTAGGTAAAAGTTCAGTGAATCCCGAGGAT,1.31
11,TCAGCTAGGTCAGTTGGTCAGCTAACGAGCTGCC,0.211
12,GCTTGTAGATCAAGGATAAGAAAGACTAAGCTAA,-0.525
13,CGAACTCGGTCAGAACAGGACAGTGAAGGATGAT,-0.191
14,TCATATAGGTAAACAGGTAAAAGTCCGTAAGTTA,1.29
15,CCGACCGGGGCAAGGTTACCATAACGCACAGCCA,0.334
16,GGAACGAGGGCAAAGTGGATAGCATCTGTCGACG,1.08
17,CCTAGTTGGTCAATGTCACACACGCTATAGGTAC,0.974
18,ACTAGTTGGGCAGCTGAGGTCACACACAATTCGG,3.72
19,CCTCGGAGGACAACAGGAGGGCAGAGCTGCCAGA,-0.641
20,AAAATGAGGTTACCAAAGATCAGGGAAACGCTTG,1.94

row,Sequence,PBM binding z-score
1,CAGCCAAGGTCAGGGCCAGTATAGGAGGAACGTT,2.4
2,GCCCGGAGGACAAGGTCAGAGCTTTGTCCGTAGA,1.11
3,AGAACGAGGGGAATGAGTTGATAGCACGGGTGGC,2.09
4,TCATATAGGTAATACAGGTGAAAGCCGGCATCTA,1.2
5,TCTTGTAGATCAATAGAGGTTAAGAAGGTGCGCT,1.91
6,TCTTGTAGATCAACAGGCGGTTAAGAAAGATCGA,0.345
7,TCGAGTAGGTTACCAATGGGGCAATCAGCTTTCT,0.0268
8,ACTACCAGGCCAAGGGTCACTCAAGATTAGTCCG,3.07
9,TCTTGTAGATCAGGAGGTTAAGAAAGCTGGCCAA,0.556
10,ATATGGAGGTTATCGGGTCATTCAGTTTGCGCAT,5.78
11,TCTTGTAAATCAGCAGGTTAAGAAAGCTGGCCAA,0.539
12,TCTAGTAGTTGAAGGGCAACCGACGAGTCCGTTT,0.266
13,TCTTGTAGATCAAGCAGGTTATGAAAGCCTGAGT,0.521
14,CAAACTAGGTCGCCGGAAGGTCAAAGTCCGCATG,4.5
15,TCTTGTAGATCAAAGGGTAAGAAAGCCGAAGCCT,0.126
16,TCTTTTAGATCAACAGGAGGTTAAGAAAGATCGA,0.982
17,CCTACTGGGCCATTCAGAGGTAATTGATCATATG,-0.36
18,ATCTCTAGGTAAAGTTCAGTGACAGATCGATAGA,1.63
19,CCGACTGGGGCATAAGGTTAGCATAAGCCAGCCC,-0.409
20,ACTAGTTGGTCATCTGAGGTCACACACAATTCGG,5.04
